Bioassay records from PubChem BioAssay.
The list is not random: actives were taken first. Their share in the collection is about 2.4%.
D2 ag-1: human D2 receptor agonism in beta-arrestin assay; P14416; DiscoveRx PathHunter D2 beta-arrestin, luminescence, 90 min; 100% = 57 uM dopamine signal; activation, % (concentration not given with the values); actives 0.084% (n = 360,000); AID 624465; in the data active means activation above about 40%; inconclusive means between about 15% and that limit
Target sequence (P14416 whole entry, looked up): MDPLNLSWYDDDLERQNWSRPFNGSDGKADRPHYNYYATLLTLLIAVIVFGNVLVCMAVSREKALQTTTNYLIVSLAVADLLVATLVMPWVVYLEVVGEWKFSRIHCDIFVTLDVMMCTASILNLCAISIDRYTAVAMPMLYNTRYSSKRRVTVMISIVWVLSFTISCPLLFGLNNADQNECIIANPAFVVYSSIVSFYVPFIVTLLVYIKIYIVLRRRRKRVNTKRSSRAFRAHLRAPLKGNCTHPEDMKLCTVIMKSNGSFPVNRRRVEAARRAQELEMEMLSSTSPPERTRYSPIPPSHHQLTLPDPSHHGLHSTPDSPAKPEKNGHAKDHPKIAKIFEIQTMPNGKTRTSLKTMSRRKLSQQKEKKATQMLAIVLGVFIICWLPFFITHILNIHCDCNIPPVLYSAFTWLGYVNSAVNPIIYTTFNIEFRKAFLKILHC
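DiscoveRx PathHunter D2 beta-arrestin cells (2,100/well) attached overnight, then compound-stimulated 90 min at 37 C in HBSS/10 mM HEPES/0.1% Tween-20 buffer; beta-galactosidase complementation read by luminescence after 1 h at ambient temperature. Dopamine 57 uM final (EC100) as control.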
D2 ag-2: agonists of human D2 dopamine receptor; P14416; HEK293 T-REx D2 cells, calcium flux agonist mode; activation, % at 2 µM; actives 0.53% (n = 340,000); AID 485358;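 active means activation over 3 SD above normal in the single-dose calcium agonist read, cut at about 30% in these data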
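Agonism is scored from calcium flux in a force-coupled, inducible HEK293 cell line expressing D2, read kinetically for 180 s after compound addition against dopamine controls.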
D2 PAM-1: potentiates the human D2 dopamine receptor allosterically; P14416; DiscoveRx D2 beta-arrestin cells, luminescence, 90 min; 100% = 57 uM dopamine signal; potentiation, % (no concentration beside the values); actives 0.23% (n = 360,000); AID 624464; in the data active means potentiation above about 50%; inconclusive means mostly about 30% to 49%
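PathHunter D2 cells, attached overnight at 37 deg C, received compound in DMSO plus dopamine at EC20 (50 nM final) for 90 min at 37 deg C. Beta-arrestin recruitment was read as luminescence after 1 h with detection reagent at ambient temperature.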
D2 antag: antagonizes the human D2 dopamine receptor; P14416; HEK293 TREx D2 cells, calcium flux, dopamine EC80; inhibition, % at 10 µM; actives 2% (n = 340,000); AID 485344; in the data active means inhibition above about 30%; inactive means below that, where a call was filed
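Calcium mobilization kinetics were recorded at 1 s intervals in tetracycline-induced HEK293 T-REx D2 cells, first for 180 s after compound addition and then 180 s after EC80 dopamine.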
D2 PAM-2: positively modulates the human D2 dopamine receptor allosterically | actives 0.34% (n = 340,000) | P14416 | potentiation, % at 10 µM | HEK293 T-REx D2, calcium flux, EC20 dopamine potentiation;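 active means potentiation over 3 SD above the plate norm, cut at about 30% in these data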
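Potentiation of an EC20 dopamine calcium response is measured in a force-coupled, tetracycline-inducible Hek293 Trex D2 line. Compound-only kinetic reads over 180 s flag agonists before dopamine addition.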
Large screens that a line does not name were inactive.

CC(NC(=O)c1ccccc1Cl)c1nnc(SCC(=O)Nc2ccc(C(=O)O)cc2)n1C (centres undefined)	D2 antag 30
CN(C)C(=O)/C(=C\c1ccncc1)NC(=O)c1ccccc1	D2 antag 39
COc1ccc(C(=O)N2CCN(C3CCC(c4ccccc4)CC3)CC2)cc1OC (centres undefined)	none
CCN1CCc2nc(N)oc2CC1	none
CCC(C)NCCOc1cccc(Br)c1 (centres undefined)	D2 antag 45
CSCC(C)N1CCC(CCC(=O)NC2CC2)CC1 (centres undefined)	D2 PAM-2 101
O=C1NCCCc2c1oc1ccc(O)cc21	none
CCOC(=O)CC1CCCCN1C(=O)c1cc(COc2cccc3cnccc23)on1 (centres undefined)	none
CCc1ccccc1NC(=O)N1CC(C)Sc2ccccc21 (centres undefined)	none (no result: D2 ag-1, D2 PAM-1, D2 antag)
COCCCNCCCOc1ccc(Cl)cc1Br	none
CCCNC(=O)c1ccc(OC)cc1OC	none
CC(=O)c1ccc(Oc2nc(C)nc3c2oc2ccccc23)cc1	none (no result: D2 ag-1, D2 PAM-1, D2 antag)
Cc1nc2c(-c3ccc(F)cc3)c(C)nn2c(C)c1CCC(=O)N1CCOCC1	none
COc1ccc(-c2cc3nc(NCc4ccc(C)cc4C)n(C)c(=O)c3s2)cc1OC	none (no result: D2 ag-2, D2 antag, D2 PAM-2)
COc1cccc(OC)c1C(=O)Nc1ccc(S(=O)(=O)Nc2nccc(C)n2)cc1	none (no result: D2 ag-1, D2 ag-2, D2 PAM-1, D2 antag)
COc1ccc(OCC(=O)Nc2ccc(NC(=O)c3cccs3)cc2)cc1	D2 PAM-2 32.5
COc1cc2c(cc1OC)CN(Cc1ccc(C)cc1)CC2	D2 antag 56
CCn1cc(S(=O)(=O)c2ccccc2)c(=O)c2cc(F)c(N3CCCC3)cc21	none (no result: D2 ag-1, D2 PAM-1, D2 antag)
O=C(Nc1ccnn1C1CCN(C/C=C/c2ccccc2)CC1)c1ccccc1Cl	D2 ag-1 inconclusive, D2 ag-2 82.9, D2 antag 79.7
CCOc1ccccc1-n1nnc(-c2nsc(NC(=O)c3ccc(C)cc3)n2)c1C	none (no result: D2 ag-1, D2 PAM-1, D2 antag)
O=C(NC(=S)N1CCOCC1)C12CCC3CC(CC(C3)C1)C2	D2 PAM-2 31.1
CCC(Oc1ccccc1)C(=O)NC1C(=O)N2C1SC(C)(C)C2C(=O)O (centres undefined)	none
CC(C)n1c(O)c(N=NC(=O)CNC(=O)c2cccnc2)c2ccccc21	D2 antag 41
CCc1ccc(NC(=O)COC(=O)CCCC2=NS(=O)(=O)c3ccccc3N2)cc1	none
O=C1CCSC2(C(=O)N(Cc3ccc(F)cc3)c3ccccc32)N1c1ccc(Cl)cc1 (centres undefined)	none (no result: D2 ag-1, D2 PAM-1, D2 antag)
Cc1ccc(-c2cn3c(n2)sc2cc(C(=O)NCCC4=CCCCC4)ccc23)c(C)c1	none (no result: D2 ag-1, D2 PAM-1, D2 antag)
O=C(CN1C(=O)COc2ccccc21)NCCc1ccc(Cl)cc1	none (no result: D2 ag-1, D2 PAM-1, D2 antag)
COc1cccc(OC)c1C(=O)NCCSC1CCCCC1	D2 antag 40.5
CC(C)(C)C(=O)NC(=S)NNC(=O)c1ccncc1	none
COc1ccc(CCN(C)C(=O)C2CCN(Cc3ccc(C)cc3)CC2)cc1OC	D2 antag 47
COc1ccc(N2CCN(c3ccc4nnc(CCC(=O)Nc5ccc(C)cc5)n4n3)CC2)cc1	D2 antag 34
Cc1cc(C)c(C)c(OCCNCc2ccccc2)c1	D2 antag 75
CCOC(=O)C1CCN(C2CCN(Cc3nc(-c4ccccc4)no3)CC2)CC1	none
O=C(CSc1nc2c(c(=O)[nH]1)CN(Cc1ccc(F)cc1)CC2)Nc1cccc(C(F)(F)F)c1	none (no result: D2 ag-1, D2 PAM-1, D2 antag, D2 PAM-2)
O=C(c1ccc2c(c1)OCO2)C1CCCN(C2CCN(CCc3ccccc3)CC2)C1 (centres undefined)	D2 antag 70
COCCCNC(=O)Cn1ncc2ccsc2c1=O	D2 antag 30
COc1ccc(C(=O)NCCSCc2cccc(Cl)c2)cc1OC	D2 antag 32.0
CC(C)c1ccc(-c2nnn(CCC(=O)O)n2)cc1	D2 ag-1 inconclusive, D2 PAM-1 81
CN(CCOc1ccc(Cl)c(Cl)c1)Cc1ccccc1	D2 antag 65
CCN1CCN(CC(O)COc2cccc(OC)c2)CC1 (centres undefined)	none
COc1ccc(-c2ccc(-c3nnc(Cc4ccc(OC)c(OC)c4)o3)cc2)cc1	D2 antag 30
COc1cc(OC)cc(C(=O)NCC(=O)Nc2ccc(OC)c(Cl)c2)c1	D2 antag 37
Cc1c(Cl)cn2c(=O)cc(CN3CCN(c4ccc(F)cc4)CC3)nc2c1Cl	D2 ag-2 31.6 (no result: D2 ag-1, D2 PAM-1)
COc1ccccc1C(=O)Nc1c(C(=O)N2CCN(c3ccccc3F)CC2)oc2ccccc12	none (no result: D2 ag-1, D2 PAM-1, D2 antag)
COc1ccccc1N1CCN(CCCNC(=O)C2CCCN(c3ncnc4c3nc3n4CCCCC3)C2)CC1 (centres undefined)	D2 antag 76
Cc1cc(NS(=O)(=O)c2ccc(NC(=O)c3ccc(Cl)cc3[N+](=O)[O-])cc2)no1	D2 PAM-1 inconclusive, D2 antag 41
CCCCCCCCCCCNC(=O)c1ccoc1C	none (no result: D2 ag-2)
Cn1c(=O)[nH]c(=O)c2c1nc(CN1CCN(c3ccc(F)cc3)CC1)n2CCCc1ccccc1	none
CCOc1ccccc1CNC(=O)CN1C(=O)CCCc2ccccc21	none (no result: D2 ag-1, D2 ag-2, D2 PAM-1, D2 antag)
CCn1c(C(=O)N2CCC(C(=O)N3CCN(c4ccc(OC)cc4)CC3)CC2)cc2sccc21	none (no result: D2 ag-1, D2 PAM-1, D2 antag)
COc1ccc(CNC(=O)c2cnn(-c3ccccc3)c2-n2cccc2)cc1OC	none (no result: D2 ag-1, D2 PAM-1, D2 antag)
COC(=O)CC(NC(=O)c1ccco1)c1cccc2ccccc12 (centres undefined)	none
Cn1c(=O)c2sccc2n2c(CCCC(=O)NCc3ccc4c(c3)OCO4)nnc12	D2 PAM-2 35
CN(C)CCn1cnc2c(c1=N)C(c1ccccc1)c1ccc3ccccc3c1O2 (centres undefined)	D2 antag 62
Cc1ccc(NC(=O)CCN2C(=O)NC3(CCCC3)C2=O)c(C)c1	D2 antag 51
